# Measured potencies and affinities stand elsewhere. Values without a mark were called inactive. Active and inactive are the calls of the source. The rule behind the calls is not given here.
# Target: Beta-2 adrenergic receptor (Homo sapiens) (UniProt P07550)
# Assay: ADRB2 activation measured by internalization – cell-based, FAP fluorogen, flow cytometry, cherry pick 1, dose response (AID 588763)
# Details: AM2.2-beta2AR cells, 90 min; series mostly up to 33 µM; activation (receptor internalization): at the top concentration
# Sequence of Beta-2 adrenergic receptor (Homo sapiens) (P07550 whole entry, looked up): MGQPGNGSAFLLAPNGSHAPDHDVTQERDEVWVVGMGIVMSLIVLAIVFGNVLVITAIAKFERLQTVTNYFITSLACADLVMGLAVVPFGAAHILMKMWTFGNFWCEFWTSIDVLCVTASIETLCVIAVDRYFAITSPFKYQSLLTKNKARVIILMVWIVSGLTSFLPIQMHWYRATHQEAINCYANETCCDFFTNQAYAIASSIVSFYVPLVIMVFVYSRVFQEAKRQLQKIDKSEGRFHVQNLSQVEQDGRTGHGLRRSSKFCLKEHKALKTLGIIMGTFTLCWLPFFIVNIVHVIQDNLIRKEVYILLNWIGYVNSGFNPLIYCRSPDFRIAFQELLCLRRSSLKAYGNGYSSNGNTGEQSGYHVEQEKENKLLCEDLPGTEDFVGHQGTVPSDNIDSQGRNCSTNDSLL
Compound,activation (receptor internalization),outcome
Cc1ccc(OCC(O)Cn2c(=N)n(Cc3ccccc3)c3ccccc32)cc1 (stereo not drawn),45.7%,
CC(NCc1ccc(OCc2ccc(Cl)cc2)cc1)C(O)c1ccccc1 (stereo not drawn),66.1%,
COc1ccccc1N1CCN(C(=O)CN(C)S(=O)(=O)c2ccc(C)cc2)CC1,50.6%,
COc1cccc(-c2ccc(NC(=O)C3CCCN(Cc4cnn(C(C)C)c4)C3)cc2)c1 (stereo not drawn),28.5%,
CC(=O)c1ccc(NC(=O)c2ccc3c(Cl)c4c(nc3c2)CCCC4)cc1,94.8%,
CC(NC(=O)c1cc(COc2ccc3ncccc3c2)on1)c1ccc(F)cc1 (stereo not drawn),27.1%,
CCc1ccc(CN(C)C(=O)c2cc(COc3cncc(Cl)c3)on2)cc1,-3.26%,
CC1CCCN(C(=O)C(C)Sc2nc(-c3ccccc3)cc(C(F)(F)F)n2)C1 (stereo not drawn),70.8%,
COc1cccc(CN2CCC(Oc3ccc(C(=O)N4CCCCC4)cc3)CC2)c1,2.46%,
CN(CC(=O)N1CCN(c2ccc(F)cc2)CC1)S(=O)(=O)c1ccc(F)cc1,,inactive
COc1cccc(-c2ccc(NC(=O)C3CCCN(Cc4ccccn4)C3)cc2)c1 (stereo not drawn),11.9%,
O=C(COc1ccc(S(=O)(=O)N2CCOCC2)cc1)Nc1ccc2c(c1)OCCO2,5.84%,
Cc1cc(S(=O)(=O)N2CCOCC2)ccc1OCC(=O)Nc1ccccc1F,-7.22%,
Cc1ccc(-c2nc(NC(=O)c3cc(C(C)(C)C)nn3C)sc2C)cc1Cl,14.2%,
COc1ccc(NC(=O)c2cccc(N3C(=O)c4cccc([N+](=O)[O-])c4C3=O)c2)cc1,1.29%,
O=C1CN(S(=O)(=O)c2cccc(Cl)c2Cl)c2ccccc2N1,41.8%,
CSc1ccc(CCNC(=O)C2CCN(c3nnc(-n4cccc4)s3)CC2)cc1,88.6%,

Compound,activation (receptor internalization),outcome
CCCOc1ccc(-c2nnn(CC(=O)Nc3cccc(C(=O)OC)c3)n2)cc1,-10.7%,
COc1ccccc1-c1cc(C(F)(F)F)nc(S(=O)(=O)CCCC(=O)N2CCOCC2)n1,38.6%,
Cc1cccc(CN2CCC(Oc3ccc(C(=O)N4CCCCC4)cc3)CC2)c1,13.5%,
CC1CCN(C(C(=O)Nc2ccc3c(c2)OCO3)c2ccccc2)CC1 (stereo not drawn),6.59%,
COc1ccccc1N1CCN(C(=O)CN(C)S(=O)(=O)c2cc(C)ccc2OC)CC1,77.6%,
NS(=O)(=O)c1ccc(NC(=O)c2cccc(N3C(=O)c4ccccc4C3=O)c2)cc1,95.3%,
CC(C)NCC(O)c1cc(O)cc(O)c1 (stereo not drawn),23.2%,
Cc1ccccc1OCc1nc(-c2ccc(NC(=O)c3ccc4c(c3)OCO4)cc2)no1,2.95%,
CC(=O)Nc1ccc(CN2CCC(Oc3ccc(C(=O)N4CCCC4)cc3)CC2)cc1,-1.14%,
CCOC(=O)c1ccc(NC(=O)Cn2nnc(-c3ccccc3C)n2)cc1,-1.98%,
CCOc1cc(-c2nc3ccccn3c2NCC2CCCO2)ccc1O (stereo not drawn),-11.8%,
Cc1cc(S(=O)(=O)N2CCOCC2)ccc1OCC(=O)Nc1cccc(C(F)(F)F)c1,6.22%,
Cc1ccc(S(=O)(=O)c2ccc([N+](=O)[O-])o2)cc1,-470%,
COc1cc(CNCCc2ccc(S(N)(=O)=O)cc2)ccc1OCc1ccc(Cl)cc1,46.7%,
COC(=O)c1ccccc1NC(=O)COc1ccc(S(=O)(=O)N2CCCC2)cc1C,6.72%,
N=c1n(CC(=O)c2ccc([N+](=O)[O-])cc2)c2ccccc2n1Cc1ccc(Cl)cc1,103%,

# Reference: PubChem BioAssay AID588763 (NMMLSC, 2011)
